The values that follow come from PubChem BioAssay (NCI).

Some test systems named below: HCT-15 colon; HT29 colon; SNB-75 CNS; SNB-19 CNS; U251 CNS; PC-3 prostate; SK-MEL-5 melanoma; UACC-62 melanoma; LOX IMVI melanoma; SK-MEL-28 melanoma; SK-MEL-2 melanoma; EKVX NSCLC; SN12C renal; UO-31 renal; TK-10 renal; ACHN renal; CAKI-1 renal; A498 renal; CCRF-CEM leukemia; MOLT-4 leukemia.
Common to all, as to experiment: NCI-60 one-dose screen, 48 h (100 = growth as untreated, 0 = no growth, -100 = all killed)
Settings in all cases: 10 µM unless noted

Structures are written as SMILES. Where “and” joins values, the source holds several entries; their conditions need not be identical. Equal entries are not always repeated. Compounds without any hit were thinned out: in the full panel of roughly 83,000, 20% have a hit.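 Testing used 96-well plates and a 48-hour single-concentration exposure. Example: -40 means 40% of the starting cells died.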 Calls of active or inactive are those of the source. The calls were made as follows: active = growth percent below 10; inactive = the rest.

As to `O=C(Nc1ccccc1C(=O)N/N=C(\c1ccccc1)c1ccccn1)c1ccccc1`, the growth in the test with HCT-15 colon is 25.7% (inactive); in the test on HT29 colon it was 22.1% (inactive); in the test with SNB-75 CNS it was 64% (inactive); in the test on SNB-19 CNS it was 27.9% (inactive); in the test on U251 CNS, 10.8% (inactive); in the test on PC-3 prostate it was 43.7% (inactive). Besides, the growth in the test with SK-MEL-5 melanoma was -20.9% (active); in the test with UACC-62 melanoma it was -10.4% (active); in the test on LOX IMVI melanoma it was 14.5% (inactive); in the test with SK-MEL-28 melanoma it was 31.9% (inactive); in the test with SK-MEL-2 melanoma it was 30.2% (inactive); in the test on EKVX NSCLC, 10.1% (inactive). The growth in the test with SN12C renal is 25.4% (inactive); in the test with UO-31 renal, 8.85% (active); with TK-10 renal it was 47.4% (inactive); with ACHN renal, 13.6% (inactive); with CAKI-1 renal, 16.9% (inactive); in the test on A498 renal, 16.5% (inactive). Besides, the values for the growth in the test on CCRF-CEM leukemia and with MOLT-4 leukemia were -2.61% (active) and 2.47% (active), respectively.

As for `CN(C)c1ccc2nc3ccc(=O)cc-3sc2c1`, the growth with HCT-15 colon is 36.2% (inactive) and 37.2% (inactive); in the test on HT29 colon, 39.9% (inactive) and 40.7% (inactive); in the test with SNB-75 CNS, 94.9% (inactive) and 36.7% (inactive); with SNB-19 CNS it was 55.8% (inactive) and 45.9% (inactive); in the test on U251 CNS it was 21.2% (inactive) and 33.3% (inactive); in the test with PC-3 prostate, 29.7% (inactive) and 33% (inactive). Further, the growth in the test on SK-MEL-5 melanoma is -94.8% (active) and -89.9% (active); in the test with UACC-62 melanoma it was 32.5% (inactive) and 32.9% (inactive); with LOX IMVI melanoma, 5.56% (active) and 5.52% (active); with SK-MEL-28 melanoma, 77.6% (inactive) and 63% (inactive); in the test with SK-MEL-2 melanoma, 13.8% (inactive) and 35.6% (inactive); in the test with EKVX NSCLC, 41.3% (inactive). In addition, the growth is 41.9% (inactive) and 34.5% (inactive) with SN12C renal; 14.8% (inactive) and 31.4% (inactive) in the test with UO-31 renal; 60.9% (inactive) and 67.4% (inactive) with TK-10 renal; 20% (inactive) and 21.7% (inactive) with ACHN renal; 34.1% (inactive) and 22.3% (inactive) in the test with CAKI-1 renal; 85.7% (inactive) in the test with A498 renal. For the same compound, the growth in the test on CCRF-CEM leukemia is 13% (inactive) and 20.1% (inactive); with MOLT-4 leukemia it was -18.7% (active) and 20.2% (inactive).

On to `Cc1ccc(-c2nc3nc(-c4ccc(Br)cc4)nc(N4CCCNCC4)c3o2)cc1`, for which the growth in the test on HCT-15 colon is -84.5% (active); in the test on HT29 colon, -85.3% (active); in the test on SNB-75 CNS it was 96.2% (inactive); in the test on SNB-19 CNS it was -47.3% (active); with U251 CNS, -76.6% (active); in the test with PC-3 prostate, -52% (active). Moreover, the growth was 92.6% (inactive) with SK-MEL-5 melanoma; 101% (inactive) in the test on UACC-62 melanoma; -85.1% (active) in the test on LOX IMVI melanoma; 103% (inactive) with SK-MEL-28 melanoma; 108% (inactive) in the test with SK-MEL-2 melanoma; 114% (inactive) with EKVX NSCLC. Moreover, the growth with SN12C renal is -77.4% (active); with UO-31 renal, 63.4% (inactive); in the test with TK-10 renal, 19.9% (inactive); with ACHN renal, -95.4% (active); with CAKI-1 renal, -50.5% (active); in the test on A498 renal it was 80.5% (inactive). Further, the growth with CCRF-CEM leukemia is -64.4% (active); with MOLT-4 leukemia, -56.8% (active).

As to `Cc1nonc1-c1ccc2c(c1)OCO2`, the growth is 97.5% (inactive) and 107% (inactive) in the test on HCT-15 colon; 102% (inactive) and 107% (inactive) in the test with HT29 colon; 96.3% (inactive) and 96.6% (inactive) in the test with SNB-75 CNS; 112% (inactive) and 95.7% (inactive) in the test on SNB-19 CNS; 93.7% (inactive) and 108% (inactive) with U251 CNS; 96% (inactive) in the test with PC-3 prostate. Also, the growth was 99.3% (inactive) and 101% (inactive) in the test with SK-MEL-5 melanoma; 110% (inactive) and 97.7% (inactive) with UACC-62 melanoma; 94.5% (inactive) and 98.4% (inactive) in the test on LOX IMVI melanoma; 118% (inactive) and 169% (inactive) in the test with SK-MEL-28 melanoma; 113% (inactive) and 100% (inactive) with SK-MEL-2 melanoma; 90% (inactive) and 104% (inactive) in the test on EKVX NSCLC. For the same compound, the growth in the test on SN12C renal was 109% (inactive) and 103% (inactive); with UO-31 renal, 95.2% (inactive) and 96.6% (inactive); in the test with TK-10 renal it was 105% (inactive) and 121% (inactive); with ACHN renal, 109% (inactive) and 107% (inactive); with CAKI-1 renal, 82.2% (inactive) and 103% (inactive); in the test with A498 renal, 166% (inactive). The growth was 86.9% (inactive) and 94.1% (inactive) in the test on CCRF-CEM leukemia; 94.8% (inactive) with MOLT-4 leukemia.

Take `O=C(/C=C/c1ccccc1)c1cccs1`: the growth is 95.1% (inactive) and 95.5% (inactive) in the test with HCT-15 colon; 99.8% (inactive) and 90.7% (inactive) with HT29 colon; 102% (inactive) and 97.3% (inactive) with SNB-75 CNS; 93.6% (inactive) and 104% (inactive) with SNB-19 CNS; 80.8% (inactive) and 85.9% (inactive) in the test on U251 CNS; 90.8% (inactive) and 103% (inactive) in the test with PC-3 prostate. For the same compound, the growth in the test with SK-MEL-5 melanoma is 101% (inactive) and 100% (inactive); in the test on UACC-62 melanoma, 92.9% (inactive) and 99.6% (inactive); in the test on LOX IMVI melanoma, 82.1% (inactive) and 64.5% (inactive); in the test with SK-MEL-28 melanoma it was 111% (inactive) and 105% (inactive); with SK-MEL-2 melanoma, 105% (inactive) and 107% (inactive); with EKVX NSCLC, 97.6% (inactive) and 94.7% (inactive). In addition, the growth in the test with SN12C renal was 96.7% (inactive) and 94.1% (inactive); in the test with UO-31 renal, 88.9% (inactive) and 94.1% (inactive); in the test with TK-10 renal, 95.5% (inactive) and 103% (inactive); with ACHN renal, 100% (inactive) and 110% (inactive); in the test with CAKI-1 renal, 99.9% (inactive) and 93.7% (inactive); with A498 renal, 94.4% (inactive) and 91.6% (inactive). Moreover, the growth in the test with CCRF-CEM leukemia was 82.7% (inactive); with MOLT-4 leukemia, 109% (inactive) and 96% (inactive).

Consider `CCCc1cc(C(N)=S)ccn1`, for which the growth with HCT-15 colon is 102% (inactive); in the test on HT29 colon, 97.6% (inactive); in the test on SNB-75 CNS it was 103% (inactive); in the test on SNB-19 CNS it was 115% (inactive); with U251 CNS it was 103% (inactive); in the test with PC-3 prostate, 98.3% (inactive). Further, the growth with SK-MEL-5 melanoma is 107% (inactive); in the test on UACC-62 melanoma, 108% (inactive); with LOX IMVI melanoma, 96.7% (inactive); in the test on SK-MEL-28 melanoma it was 116% (inactive); in the test with SK-MEL-2 melanoma, 103% (inactive); in the test on EKVX NSCLC, 99.1% (inactive). Moreover, the growth was 105% (inactive) in the test on SN12C renal; 76.4% (inactive) in the test on UO-31 renal; 100% (inactive) in the test on TK-10 renal; 102% (inactive) in the test on ACHN renal; 96.1% (inactive) in the test with CAKI-1 renal; 125% (inactive) with A498 renal. Besides, the growth in the test with CCRF-CEM leukemia was 113% (inactive); in the test with MOLT-4 leukemia it was 105% (inactive).

`C[C@]12CCc3c(ccc4cc(O)ccc34)[C@@H]1C[C@H](O)[C@@H]2O`: the growth with HCT-15 colon is 108% (inactive); with HT29 colon, 102% (inactive); in the test with SNB-75 CNS it was 116% (inactive); in the test with SNB-19 CNS it was 95% (inactive); in the test with U251 CNS, 101% (inactive); in the test with PC-3 prostate, 78.5% (inactive). Moreover, the growth with SK-MEL-5 melanoma was 102% (inactive); in the test on UACC-62 melanoma it was 88.6% (inactive); in the test on LOX IMVI melanoma, 93.3% (inactive); with SK-MEL-28 melanoma it was 110% (inactive); in the test on SK-MEL-2 melanoma it was 125% (inactive); in the test with EKVX NSCLC it was 74.7% (inactive). For the same compound, the growth is 93% (inactive) in the test with SN12C renal; 85.3% (inactive) in the test with UO-31 renal; 110% (inactive) in the test with TK-10 renal; 98% (inactive) in the test on ACHN renal; 77.5% (inactive) in the test on CAKI-1 renal; 73% (inactive) in the test with A498 renal. Further, the growth was 84.7% (inactive) in the test on CCRF-CEM leukemia and 102% (inactive) in the test with MOLT-4 leukemia.
